Assays:
Details in all cases: concentration: 1 μM, replicates: in singlicate; n = 1
[1] = tested on: TNIK
[2] = tested on: TNK1
[3] = tested on: TNK2
[4] = tested on: TNNI3K
[5] = tested on: T1, TRKA
T1 construct: gene NTRK1

[6] = tested on: TRKB
[7] = tested on: T2, TRKC
T2 construct: gene NTRK3

[8] = tested on: TRPM6
[9] = tested on: TSSK1B
[10] = tested on: TSSK3
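Note: KINOMEscan kinase panel screen.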

COc1cc2ncnc(Nc3ccc4nc(-c5ccccc5)[nH]c4c3)c2cc1OC.Cl [GW282450]
%Inh [1]: 0%
%Inh [2]: 0%
%Inh [3]: 9%
%Inh [4]: 14%
%Inh [5]: 48%
%Inh [6]: 0%
%Inh [7]: 0%
%Inh [8]: 38%
%Inh [9]: 0%
%Inh [10]: 21%

Cl.Oc1ccc(-c2nc(-c3ccccc3)[nH]c2-c2ccncc2)cc1 [SB-428218]
%Inh [1]: 0%
%Inh [2]: 0%
%Inh [3]: 10%
%Inh [4]: 0%
%Inh [5]: 0%
%Inh [6]: 63%
%Inh [7]: 64%
%Inh [8]: 0%
%Inh [9]: 0%
%Inh [10]: 0%

CC(C)(C)c1ccc(C(=O)Nc2cn3cc(-c4cccnc4)ccc3n2)cc1
%Inh [1]: 25%
%Inh [2]: 0%
%Inh [3]: 17%
%Inh [4]: 0%
%Inh [5]: 10%
%Inh [6]: 11%
%Inh [7]: 1%
%Inh [8]: 0%
%Inh [9]: 0%
%Inh [10]: 0%

COc1cc(Nc2nccc(N3CCC(NC(=O)Nc4cc(C)ccc4C)C3)n2)cc(OC)c1OC (centres unmarked) [GSK1379762]
%Inh [1]: 0%
%Inh [2]: 14%
%Inh [3]: 15%
%Inh [4]: 0%
%Inh [5]: 18%
%Inh [6]: 0%
%Inh [7]: 20%
%Inh [8]: 0%
%Inh [9]: 7%
%Inh [10]: 21%

O=C(Nc1n[nH]c2cc(-c3cccc(F)c3F)ccc12)C1CC1 [SB-733894]
%Inh [1]: 72%
%Inh [2]: 10%
%Inh [3]: 2%
%Inh [4]: 0%
%Inh [5]: 38%
%Inh [6]: 11%
%Inh [7]: 34%
%Inh [8]: 0%
%Inh [9]: 0%
%Inh [10]: 0%

COc1cccc(-c2cc(-c3c[nH]nc3-c3ccccn3)ccn2)c1 [GW680338]
%Inh [1]: 71%
%Inh [2]: 0%
%Inh [3]: 0%
%Inh [4]: 9%
%Inh [5]: 38%
%Inh [6]: 0%
%Inh [7]: 11%
%Inh [8]: 0%
%Inh [9]: 0%
%Inh [10]: 11%

COc1cc2nccc(Nc3ccc(NC(=O)c4ccc(C)cc4)c(O)c3)c2cc1OC.Cl [GW440132]
%Inh [1]: 0%
%Inh [2]: 26%
%Inh [3]: 48%
%Inh [4]: 4%
%Inh [5]: 36%
%Inh [6]: 0%
%Inh [7]: 0%
%Inh [8]: 5%
%Inh [9]: 3%
%Inh [10]: 18%

C[C@@H]1CCCCN1c1cc(-c2ccc3c(N)n[nH]c3c2)nc(N)n1 [GSK2258759]
%Inh [1]: 0%
%Inh [2]: 0%
%Inh [3]: 18%
%Inh [4]: 0%
%Inh [5]: 0%
%Inh [6]: 0%
%Inh [7]: 0%
%Inh [8]: 16%
%Inh [9]: 0%
%Inh [10]: 2%

COc1ccc(CNC(=O)NC2CCN(c3ccnc(Nc4cc(OC)c(OC)c(OC)c4)n3)C2)cc1 (centres unmarked) [GSK1379748]
%Inh [1]: 0%
%Inh [2]: 0%
%Inh [3]: 4%
%Inh [4]: 10%
%Inh [5]: 73%
%Inh [6]: 23%
%Inh [7]: 40%
%Inh [8]: 18%
%Inh [9]: 0%
%Inh [10]: 10%

Cl.NC(=O)c1cccc(Nc2nccc(Nc3ccc(Oc4cccc(Cl)c4)c(Cl)c3)n2)c1 [GW659008]
%Inh [1]: 2%
%Inh [2]: 77%
%Inh [3]: 29%
%Inh [4]: 4%
%Inh [5]: 0%
%Inh [6]: 0%
%Inh [7]: 0%
%Inh [8]: 13%
%Inh [9]: 0%
%Inh [10]: 4%

Cc1csc(-c2nc(Nc3ccncc3)c3ccccc3n2)n1 [GW869640]
%Inh [1]: 50%
%Inh [2]: 21%
%Inh [3]: 0%
%Inh [4]: 18%
%Inh [5]: 44%
%Inh [6]: 12%
%Inh [7]: 22%
%Inh [8]: 44%
%Inh [9]: 0%
%Inh [10]: 23%

COc1ccc2nc(-c3cccc(C)n3)nc(Nc3ccncc3)c2c1 [GSK204919]
%Inh [1]: 9%
%Inh [2]: 0%
%Inh [3]: 15%
%Inh [4]: 16%
%Inh [5]: 0%
%Inh [6]: 0%
%Inh [7]: 0%
%Inh [8]: 0%
%Inh [9]: 0%
%Inh [10]: 14%

CC(=O)Nc1nc2cnc(Nc3cc(NC(=O)c4cccc(CCC#N)c4)ccc3C)nc2s1
%Inh [1]: 7%
%Inh [2]: 0%
%Inh [3]: 9%
%Inh [4]: 7%
%Inh [5]: 0%
%Inh [6]: 6%
%Inh [7]: 5%
%Inh [8]: 3%
%Inh [9]: 2%
%Inh [10]: 0%

Cc1c(Cn2ccn3c(=O)cc(N4CCOCC4)nc23)cccc1C(F)(F)F [GSK2289044]
%Inh [1]: 3%
%Inh [2]: 0%
%Inh [3]: 6%
%Inh [4]: 2%
%Inh [5]: 1%
%Inh [6]: 0%
%Inh [7]: 0%
%Inh [8]: 12%
%Inh [9]: 12%
%Inh [10]: 6%

CCn1c(-c2ccccn2)nc2cnccc21 [SB-736398]
%Inh [1]: 0%
%Inh [2]: 7%
%Inh [3]: 9%
%Inh [4]: 0%
%Inh [5]: 0%
%Inh [6]: 59%
%Inh [7]: 52%
%Inh [8]: 0%
%Inh [9]: 5%
%Inh [10]: 12%

CC1=C(C(=O)Nc2cc3cn[nH]c3cc2F)C(c2ccc(C(F)(F)F)cc2)CC(=O)N1 (centres unmarked) [GSK429286]
%Inh [1]: 0%
%Inh [2]: 0%
%Inh [3]: 15%
%Inh [4]: 3%
%Inh [5]: 0%
%Inh [6]: 0%
%Inh [7]: 0%
%Inh [8]: 0%
%Inh [9]: 13%
%Inh [10]: 14%

O=C(O)COc1ncnc2cc(-c3ccc4[nH]ncc4c3)sc12
%Inh [1]: 10%
%Inh [2]: 0%
%Inh [3]: 0%
%Inh [4]: 0%
%Inh [5]: 33%
%Inh [6]: 42%
%Inh [7]: 0%
%Inh [8]: 6%
%Inh [9]: 0%
%Inh [10]: 0%
